An excerpt weighted towards active compounds, which were near 12% of everything screened.
JMJD2A Tudor – qHTS Assay for Inhibitors of JMJD2A-Tudor Domain. Lysine-specific demethylase 4A (Homo sapiens), O75164. AlphaScreen JMJD2A-Tudor / H3K4me3 peptide binding. Potency, µM (top dose mostly 114 µM), usual class: inhibitors. 390,000 tested, 4.4% active; further: nearly all actives have a fitted effect of over 50% in size
HP1b chromo inh – HTS for Inhibitors of HP1-beta Chromodomain Interactions with Methylated Histone Tails. Chromobox protein homolog 1 (Homo sapiens), P83916. AlphaScreen HP1-beta / biotin-H3K9me3 peptide binding. Potency, µM (highest dose often 114 µM), most hits filed as inhibitors. 390,000 tested, 0.56% active. AID 540317, 2011; further: nearly all actives have a fitted effect of over 70% in size
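Compound inhibition of the preformed complex between 50 nM HP1-beta and 50 nM biotinylated H3K9me3 peptide was read by AlphaScreen. Buffer was PBS pH 7.4 with 0.01% Tween-20. Incubations ran 30 min at room temperature, with 10 ug/mL donor/acceptor beads.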
BAZ2B inh – qHTS Assay for Inhibitors of BAZ2B; Bromodomain adjacent to zinc finger domain protein 2B (Homo sapiens), Q9UIF8; AlphaScreen BAZ2B-H3K14Ac peptide displacement; Potency, µM (doses to about 114 µM), most hits filed as inhibitors; 360,000 tested, 4.4% active; AID 504333, 2011; further: nearly all actives have a fitted effect of over 60% in size
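AlphaScreen luminescence quantifies BAZ2B engagement of H3K14Ac peptide; the protein and biotinylated peptide are both at 50 nM final, buffer PBS pH 7.4 with 0.01% Tween-20, all steps at room temperature.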
Sfp inh – qHTS Assay for Inhibitors of Bacillus subtilis Sfp phosphopantetheinyl transferase (PPTase) | Biochemical Sfp PPTase activity, qHTS | Potency, µM, actives largely listed as inhibitors | 310,000 tested, 3.5% active | AID 1490, 2009;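 further: the enzyme is Sfp with the accession as filed and its product quenches rhodamine fluorescence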
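After 15 min at room temperature with compound, 15 nM Sfp received 5 uM rhodamine-CoA plus 12.5 uM BHQ-2-ybbR (50 mM Hepes pH 7.6, 10 mM MgCl2). Rate came from the fluorescence difference over 30 min, ex 525/em 598 nm.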
G9a block – qHTS Assay for Inhibitors of Histone Lysine Methyltransferase G9a; Histone-lysine N-methyltransferase EHMT2 (Homo sapiens), Q96KQ7; G9a H3K9 monomethylation, AlphaScreen, 2 h; Potency, µM (series often up to 102 µM), hits mostly inhibitors; 350,000 tested, 8.8% active; further: nearly all actives have a fitted effect of over 75% in size
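Enzyme 20 nM + cpd, 15 min RT; add b-H3K9 pep 500 nM / SAM 20 uM; 2 h RT; anti-H3K9me1 Ab 0.5 ug/mL + SA donor / anti-rabbit acceptor beads 20 ug/mL each, 10 min; AlphaScreen read.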
PLK1 PBD block – qHTS for Inhibitors of PLK1-PDB (polo-like kinase 1 - polo-box domain): Primary Screen | 360,000 tested, 2.8% active | Potency, µM, usual class: inhibitors | Plk1 PBD binding of FITC phosphopeptide, fluorescence polarization; further: series mostly up to about 57 µM; nearly all actives have a fitted effect of over 65% in size
Of the large screens only hits and unclear results are named; the others gave an inactive call. The call rests on the fitted dose curve; in most records, active means well fitted curve in the direction sought with a large enough effect; inconclusive means small, poorly fitted or top-dose-only effect, or another doubt; inactive means no such curve, though single readings can be large; an effect the other way counts as inactive or inconclusive.

CC(C)c1cc(C(=O)O)c2cnn(C(C)C)c2n1	JMJD2A Tudor inconclusive, PLK1 PBD block 27µM
Cc1ccccc1-c1noc(-c2ccccc2C(=O)NCc2ccco2)n1	HP1b chromo inh inconclusive, Sfp inh 44.7µM, G9a block inconclusive
COc1ccc(C(=O)/C=C2\NCC3c4ccccc4CCN3C2=O)cc1 (centres undefined)	Sfp inh inconclusive, PLK1 PBD block 9.47µM
Cc1ccnc2c1ccc1cccnc12	JMJD2A Tudor 5.6µM, BAZ2B inh 2.8µM, G9a block 13µM (no result: Sfp inh)
Cc1ccc(NC(=O)COC(=O)CCn2c(C)csc2=O)c([N+](=O)[O-])c1	G9a block inconclusive (no result: Sfp inh)
Cn1c(C(=O)NCC2CCCO2)cc2c(=O)n(C)c3ccccc3c21 (centres undefined)	G9a block inconclusive
CNc1n[nH]c(=S)s1	JMJD2A Tudor 5µM, HP1b chromo inh 25µM, Sfp inh 35µM, G9a block 3.5µM
O=C(NNS(=O)(=O)c1ccccc1)c1cccnc1	none
CNC(=S)N(CCCN(C)C)Cc1cc2cc3c(cc2[nH]c1=O)OCCO3	none
CCCC(=O)Nc1nnc(SCc2cc(=O)c3ccc(C)cc3[nH]2)s1	none (no result: Sfp inh, PLK1 PBD block)
Nc1ncc(Br)cc1N=Cc1ccccc1	Sfp inh 79µM, G9a block inconclusive
CCN1CCN(CC(=O)N/N=C/c2cc(Br)cs2)CC1	JMJD2A Tudor 4µM, HP1b chromo inh inconclusive, BAZ2B inh 25µM, Sfp inh 79µM (no result: G9a block)
Cc1ccc(S(=O)(=O)N(C)C(C)CCc2ccco2)cc1 (centres undefined)	none (no result: Sfp inh)
Cc1cc(C)n2c(NC3CCCCC3)c(-c3ccccn3)nc2n1	none (no result: JMJD2A Tudor, HP1b chromo inh, BAZ2B inh, Sfp inh, G9a block)
Cc1c(NC(=O)C(Sc2ccccc2)c2ccccc2)cccc1[N+](=O)[O-] (centres undefined)	none
O=C(O)CSc1ncnc2sc3c(c12)CCCC3	none (no result: G9a block)
O=C1Nc2ccccc2/C1=C/c1cnc(-c2ccccc2)[nH]1	none
Cc1ccc(-n2nc(C)c(Sc3ccccc3[N+](=O)[O-])c2N)cc1	JMJD2A Tudor inconclusive, HP1b chromo inh inconclusive, BAZ2B inh 35.5µM, G9a block 10µM, PLK1 PBD block 2.38µM
CN1CCN(C2=Cc3ccc(Cl)cc3Sc3ccc(F)cc32)CC1	JMJD2A Tudor 56µM, BAZ2B inh 50µM, Sfp inh inconclusive, G9a block inconclusive
COc1ccc(NS(=O)(=O)c2cc(NC(=O)CC3CCCC3)ccc2N2CCOCC2)cc1	Sfp inh 25.1µM, G9a block inconclusive, PLK1 PBD block inconclusive (no result: BAZ2B inh)
COc1ccc(NCC(=O)N/N=C(\C)c2cc3ccccc3o2)cc1	JMJD2A Tudor inconclusive, BAZ2B inh 35µM, G9a block 16µM
O=C1C2C(c3ccccc3)CC=CC2C(c2cccc([N+](=O)[O-])c2)N1Cc1ccccc1 (centres undefined)	none (no result: BAZ2B inh, G9a block, PLK1 PBD block)
Cc1cc2ncn(C(=O)c3ccc4c(c3)OCO4)c2cc1C	none
COc1ccc(N2CCN(C(=O)C3CCN(c4nc5ccc(C)cc5[nH]4)CC3)CC2)cc1	G9a block inconclusive (no result: Sfp inh, PLK1 PBD block)
CC(=O)c1ccc(-c2c(C3C4C=CCCC4(C)C(=O)N3Cc3ccccc3)ccc3ccccc23)cc1 (centres undefined)	none (no result: BAZ2B inh, G9a block, PLK1 PBD block)
Cn1c(SCC(=O)c2ccccc2)nnc1-c1cnccn1	JMJD2A Tudor 25µM, HP1b chromo inh inconclusive, BAZ2B inh inconclusive, Sfp inh inconclusive, G9a block 20µM
COCc1cn(-c2nc3ccccc3s2)nn1	none (no result: JMJD2A Tudor, HP1b chromo inh, BAZ2B inh, Sfp inh, G9a block)
CCOC(=O)C1=C(C)N=c2sc(=Cc3ccc(OCC(=O)O)cc3)c(=O)n2C1c1ccc(SC)cc1 (centres undefined)	none (no result: JMJD2A Tudor, HP1b chromo inh, BAZ2B inh, Sfp inh, G9a block)

Bioassay records deposited in PubChem BioAssay by National Center for Advancing Translational Sciences (NCATS).
